Source: publication PMC7826789 (International Journal of Molecular Sciences, 2021)

Assays:
Details in all cases: Compound Concentration (nM):1000
[1] = tested on: T1, AMPK-alpha1
T1 construct: gene PRKAA1

[2] = tested on: T2, AMPK-alpha2
T2 construct: gene PRKAA2

[3] = tested on: ANKK1
[4] = tested on: T3, ARK5
T3 construct: gene NUAK1

[5] = tested on: T4, ASK1
T4 construct: gene MAP3K5

[6] = tested on: T5, ASK2
T5 construct: gene MAP3K6

[7] = tested on: AURKA
[8] = tested on: AURKB
[9] = tested on: AURKC
[10] = tested on: AXL
[11] = tested on: T6, BIKE
T6 construct: gene BMP2K

[12] = tested on: BLK
[13] = tested on: BMPR1A
[14] = tested on: BMPR1B
[15] = tested on: BMPR2
[16] = tested on: BMX
[17] = tested on: BRAF(V600E)
[18] = tested on: BRAF
[19] = tested on: T7, BRK
T7 construct: gene PTK6

[20] = tested on: BRSK1
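Further: KINOMEscan scanMAX binding as percent activity remaining versus control; lower means stronger binding.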

SMILES | Percent Control [1] [%] | Percent Control [2] [%] | Percent Control [3] [%] | Percent Control [4] [%] | Percent Control [5] [%] | Percent Control [6] [%] | Percent Control [7] [%] | Percent Control [8] [%] | Percent Control [9] [%] | Percent Control [10] [%] | Percent Control [11] [%] | Percent Control [12] [%] | Percent Control [13] [%] | Percent Control [14] [%] | Percent Control [15] [%] | Percent Control [16] [%] | Percent Control [17] [%] | Percent Control [18] [%] | Percent Control [19] [%] | Percent Control [20] [%]
COc1ccc(COc2ccc(Cc3cnc(N)nc3N)cc2OC)cc1 [GW632580X] | 89 | 99 | 81 | 100 | 80 | 85 | 76 | 100 | 100 | 100 | 94 | 78 | 100 | 92 | 94 | 100 | 91 | 100 | 100 | 100
Cl.c1ccc(Cc2nc3ccc(Nc4ncnc5ccccc45)cc3[nH]2)cc1 [GR269666A] | 100 | 100 | 94 | 100 | 100 | 77 | 100 | 100 | 100 | 100 | 100 | 100 | 100 | 100 | 100 | 100 | 88 | 100 | 100 | 100
Cl.O=S1CCN(Cc2ccc(-c3ccc4ncnc(Nc5ccc(OCc6ccccc6)c(F)c5)c4c3)o2)CC1 [GW576924A] | 100 | 100 | 88 | 100 | 100 | 69 | 100 | 100 | 100 | 100 | 100 | 100 | 100 | 100 | 100 | 100 | 65 | 79 | 100 | 100
Cl.O=C(Nc1ccc(Oc2ccc3[nH]c(NC(=O)c4ccco4)nc3c2)cc1)Nc1cc(C(F)(F)F)ccc1F [GW683134A] | 67 | 82 | 100 | 100 | 100 | 93 | 98 | 13 | 56 | 0 | 100 | 70 | 73 | 100 | 98 | 87 | 13 | 32 | 100 | 100
COc1cc(/C=N/Nc2ncnc3[nH]ncc23)ccc1O [GW578748X] | 79 | 54 | 21 | 100 | 100 | 75 | 41 | 56 | 58 | 65 | 53 | 32 | 100 | 22 | 9.6 | 89 | 26 | 35 | 80 | 100
NS(=O)(=O)c1ccc(N/N=C2\C(=O)Nc3ccc(Cl)cc32)cc1 [GW280670X] | 100 | 88 | 97 | 100 | 100 | 91 | 91 | 100 | 100 | 100 | 100 | 100 | 100 | 100 | 100 | 100 | 92 | 100 | 100 | 100
COc1ccc2c(-c3ccnc(Nc4cccc(OC(F)(F)F)c4)n3)cnn2n1 [GW810372X] | 100 | 100 | 89 | 100 | 100 | 78 | 100 | 100 | 57 | 87 | 58 | 100 | 100 | 100 | 100 | 90 | 92 | 100 | 100 | 100
O=C1Nc2ccc(C(=O)c3ccco3)cc2C1=Cc1cc(Cl)c(O)c(Cl)c1 [GW406108X] | 90 | 94 | 9.2 | 100 | 100 | 72 | 35 | 22 | 58 | 100 | 59 | 100 | 100 | 35 | 0 | 81 | 1.2 | 4.4 | 100 | 100
COc1cccc(-c2c[nH]c3c(N/N=C/c4ccncc4)ncnc23)c1 [GW814408X] | 100 | 85 | 100 | 100 | 100 | 100 | 82 | 75 | 48 | 71 | 38 | 19 | 31 | 0.1 | 99 | 100 | 26 | 29 | 100 | 100
NS(=O)(=O)c1ccc(N/N=C2\C(=O)Nc3ccc(C(=O)NCc4ccncc4)cc32)cc1 [GW300657X] | 78 | 83 | 27 | 86 | 100 | 70 | 57 | 59 | 76 | 95 | 60 | 99 | 100 | 78 | 68 | 100 | 87 | 97 | 100 | 100
CN(C)c1cc2c(Nc3ccc4c(cnn4Cc4ccccc4)c3)ncnc2cn1 [GW282974X] | 90 | 100 | 100 | 100 | 100 | 73 | 74 | 100 | 92 | 98 | 86 | 80 | 100 | 91 | 100 | 100 | 99 | 92 | 75 | 92
Nc1ncnc2occ(-c3ccc(NC(=O)Nc4cc(C(F)(F)F)ccc4F)cc3)c12 [GW770249X] | 100 | 86 | 32 | 100 | 100 | 80 | 66 | 5.7 | 35 | 0 | 100 | 83 | 100 | 100 | 97 | 41 | 7 | 28 | 100 | 100
CCc1ccc(Oc2nccc(-c3c(-c4ccc(F)cc4)ncn3C3CCNCC3)n2)cc1 [SB-242719] | 100 | 99 | 83 | 100 | 84 | 66 | 81 | 100 | 98 | 100 | 100 | 82 | 87 | 88 | 82 | 100 | 100 | 100 | 94 | 94
COc1ccc2[nH]c3c4[nH]c5ccc(OC)cc5c4c4c(c3c2c1)C(=O)NC4=O [GW296115X] | 44 | 54 | 71 | 25 | 83 | 86 | 57 | 16 | 17 | 30 | 76 | 71 | 100 | 56 | 93 | 99 | 89 | 86 | 81 | 10
Cl.O=C(O[C@H]1CN[C@H](C#Cc2cc3ncnc(Nc4ccc5c(cnn5Cc5ccccc5)c4)c3s2)C1)N1CCOCC1 [GSK200398A] | 100 | 92 | 100 | 91 | 100 | 88 | 71 | 84 | 100 | 100 | 100 | 100 | 96 | 90 | 99 | 98 | 99 | 91 | 78 | 100
COC(=O)Nc1nc2ccc(Oc3ccc(NC(=O)Nc4cc(C(F)(F)F)ccc4F)cc3)cc2s1.Cl [GW693917A] | 69 | 82 | 85 | 100 | 100 | 64 | 71 | 13 | 50 | 6 | 75 | 61 | 89 | 80 | 99 | 100 | 17 | 30 | 96 | 100
CC1=C(C(=O)Nc2ccc3[nH]ncc3c2)C(c2ccc(Cl)c(Cl)c2)CC(=O)N1 (stereo not drawn) [GSK299115A] | 67 | 97 | 100 | 85 | 98 | 82 | 45 | 60 | 56 | 100 | 100 | 91 | 100 | 67 | 69 | 75 | 82 | 100 | 70 | 92
NS(=O)(=O)c1ccc(N/N=C2\C(=O)Nc3ccc(-c4cnco4)cc32)cc1 [GW276655] | 95 | 100 | 65 | 100 | 100 | 85 | 70 | 66 | 65 | 100 | 20 | 63 | 100 | 94 | 62 | 100 | 100 | 86 | 82 | 100
COc1cccc(-n2ncc3c(N/N=C/c4ccncc4)ncnc32)c1 [GW784752X] | 100 | 86 | 79 | 96 | 100 | 62 | 69 | 89 | 94 | 100 | 66 | 45 | 51 | 0.1 | 86 | 100 | 3.2 | 6.5 | 100 | 18
COc1cc(C=NNc2ncnc3c2cnn3-c2ccccc2)ccc1O [GW513184X] | 100 | 100 | 48 | 84 | 100 | 100 | 33 | 96 | 59 | 60 | 25 | 16 | 40 | 20 | 100 | 100 | 65 | 77 | 100 | 54
Cc1cc(O)cc(C)c1/C=C/c1cncc(C(N)=O)c1 [GW435821X] | 100 | 83 | 85 | 100 | 100 | 79 | 85 | 100 | 100 | 100 | 100 | 59 | 64 | 4.4 | 100 | 100 | 12 | 23 | 58 | 94
